Experimental data: the supplement of paper PMC12669032
Several values for one entry are separate records, joined by “and”; a condition that tells them apart may be missing. Identical values can stand only once. A number with no mark means an inactive call.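 How the source made its calls: active = AUC reduced over 20% with Padj below 0.05 in at least 2 of 3 replicates; inactive = otherwise.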

Test system: Bacteroides uniformis
Experiment: growth AUC relative to DMSO control (median of replicates) (fraction); higher = more growth (less inhibition), active = hit call of the paper
Conditions: 20 µM; 24 h
How it was run: (§1)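 Starting at OD600 0.05, gut bacterial monocultures in mGAM were grown anaerobically at 37 °C with 20 µM compound (1% DMSO) under pierced gas-permeable seals. OD600 was read every hour for 24 h, and the lowest OD of each curve was set to 0. Area under the growth curve was normalised to the plate median of solvent-only wells, or to row and column medians on the industrial chemical plate, and the median of three biological replicates grown on separate days is given.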

Row | SMILES | growth AUC
1 | CCC(C)c1cc([N+](=O)[O-])cc([N+](=O)[O-])c1O (stereo unspecified) | 0.889
2 | CCOP(=S)(OCC)SCSC(C)(C)C | 1.02
3 | CCNc1nc(Cl)nc(NC(C)(C)C#N)n1 | 0.986
4 | Cc1ccccc1C(=O)Nc1cccc(OC(C)C)c1 | 0.945
5 | N#CN=C1SCCN1Cc1ccc(Cl)nc1 | 0.991
6 | COP(=O)(OC)Oc1ccc(S(C)=O)c(C)c1 (stereo unspecified) | 0.994
7 | COCC(=O)N(c1c(C)cccc1C)[C@H](C)C(=O)OC | 1.02
8 | CC(=NC#N)N(C)Cc1ccc(Cl)nc1 | 1 and 0.993
9 | CC1(C)C(C(=O)OC(C#N)c2cccc(Oc3ccccc3)c2)C1(C)C (stereo unspecified) | 1.01
10 | CNC(=O)Oc1cc(C)c(N(C)C)c(C)c1 | 1
11 | CN(C)C(=S)SSC(=S)N(C)C | 0.909
12 | CCOP(=S)(OCC)SCn1nnc2ccccc2c1=O | 0.913
13 | [CH3][Hg][Cl] | 0.77 (active)
14 | CCCCc1c(C)nc(NCC)nc1OS(=O)(=O)N(C)C | 0.901
15 | CC1(C)[C@H](/C=C(\Cl)C(F)(F)F)[C@@H]1C(=O)O[C@@H](C#N)c1cccc(Oc2ccccc2)c1 | 0.984
16 | CCCN(CCOc1c(Cl)cc(Cl)cc1Cl)C(=O)n1ccnc1 | 0.836
17 | CCOP(=S)(OCC)Oc1cc(Cl)c(Br)cc1Cl | 0.966
18 | C/C(=N\NC(=O)Nc1cc(F)cc(F)c1)c1ncccc1C(=O)[O-].[Na+] | 0.946
19 | C1=Cc2cccc3cccc1c23 | 1
20 | CCc1ccc(C(=O)NN(C(=O)c2cc(C)cc(C)c2)C(C)(C)C)cc1 | 0.955
21 | C#CCOc1ccc(CCNC(=O)C(OCC#C)c2ccc(Cl)cc2)cc1OC (stereo unspecified) | 0.901
22 | COC(=O)c1ccccc1S(=O)(=O)NC(=O)Nc1nc(C)nc(OC)n1 | 1.03

Test system: Bifidobacterium longum subsp. longum
Experiment: as above
Conditions: 20 µM; 24 h
How it was run: as §1

Row | SMILES | growth AUC
23 | Cc1cccc(C)c1N | 1.04
24 | C=CCOC(=O)C(C)(C)OC(=O)c1cc(-n2c(=O)cc(C(F)(F)F)n(C)c2=O)ccc1Cl | 0.96
25 | CCOP(=O)(NC(C)C)Oc1ccc(S(C)(=O)=O)c(C)c1 (stereo unspecified) | 0.986
26 | Cc1cc(OC(=O)N(C)C)nn1C(=O)N(C)C | 0.988
27 | CCCCCCCCSC(=O)Oc1cc(Cl)nnc1-c1ccccc1 | 0.966
28 | CC1(C(=O)Nc2ccc(O)c(Cl)c2Cl)CCCCC1 | 0.978
29 | CC(Oc1ccc(Oc2ccc(Cl)cc2Cl)cc1)C(=O)O (racemic) | 0.903
30 | C[Si](Cn1cncn1)(c1ccc(F)cc1)c1ccc(F)cc1 | 0.923
31 | CN(C)C1CSSSC1.O=C(O)C(=O)O | 0.964
32 | COP(=S)(OC)SCn1nnc2ccccc2c1=O | 0.949
33 | CCSC(=O)N1CCCCCC1 | 0.992
34 | O=C(O)c1c(Cl)ccc2cc(Cl)cnc12 | 0.961
35 | CCCSP(=S)(OCC)Oc1ccc(SC)cc1 (stereo unspecified) | 0.971
36 | Cc1cc(C(F)(C(F)(F)F)C(F)(F)F)ccc1NC(=O)c1cccc(I)c1C(=O)NC(C)(C)CS(C)(=O)=O | 1.06
37 | Cc1cc(Cl)ccc1O | 0.911
38 | COc1cc(OC)nc(NC(=O)NS(=O)(=O)c2ncccc2C(=O)N(C)C)n1 | 0.96
39 | Cc1cccc2sc3nncn3c12 | 0.964
40 | CCC(C)c1cc([N+](=O)[O-])cc([N+](=O)[O-])c1O (stereo unspecified) | 0.981
41 | CCOP(=S)(OCC)SCSC(C)(C)C | 1.13
42 | CCNc1nc(Cl)nc(NC(C)(C)C#N)n1 | 0.946

Row | SMILES | growth AUC
43 | Cc1ccccc1C(=O)Nc1cccc(OC(C)C)c1 | 1.02
44 | N#CN=C1SCCN1Cc1ccc(Cl)nc1 | 1.04
45 | COP(=O)(OC)Oc1ccc(S(C)=O)c(C)c1 (stereo unspecified) | 1
46 | COCC(=O)N(c1c(C)cccc1C)[C@H](C)C(=O)OC | 1.1
47 | CC(=NC#N)N(C)Cc1ccc(Cl)nc1 | 1.03 and 0.979
48 | CC1(C)C(C(=O)OC(C#N)c2cccc(Oc3ccccc3)c2)C1(C)C (stereo unspecified) | 0.951
49 | CNC(=O)Oc1cc(C)c(N(C)C)c(C)c1 | 0.991
50 | CN(C)C(=S)SSC(=S)N(C)C | 0.974
51 | CCOP(=S)(OCC)SCn1nnc2ccccc2c1=O | 1.04
52 | [CH3][Hg][Cl] | 0.868
53 | CCCCc1c(C)nc(NCC)nc1OS(=O)(=O)N(C)C | 0.996
54 | CC1(C)[C@H](/C=C(\Cl)C(F)(F)F)[C@@H]1C(=O)O[C@@H](C#N)c1cccc(Oc2ccccc2)c1 | 0.963
55 | CCCN(CCOc1c(Cl)cc(Cl)cc1Cl)C(=O)n1ccnc1 | 0.89
56 | CCOP(=S)(OCC)Oc1cc(Cl)c(Br)cc1Cl | 0.954
57 | C/C(=N\NC(=O)Nc1cc(F)cc(F)c1)c1ncccc1C(=O)[O-].[Na+] | 0.987
58 | C1=Cc2cccc3cccc1c23 | 0.946
59 | CCc1ccc(C(=O)NN(C(=O)c2cc(C)cc(C)c2)C(C)(C)C)cc1 | 0.911
60 | C#CCOc1ccc(CCNC(=O)C(OCC#C)c2ccc(Cl)cc2)cc1OC (stereo unspecified) | 1.02
61 | COC(=O)c1ccccc1S(=O)(=O)NC(=O)Nc1nc(C)nc(OC)n1 | 1
